We go through 69 sequences from PubChem BioAssay AID1508600 (Functional Genomics Laboratory (NCATS/FGL), 2020).

Hit rate of the full screen: of about 53,000 sequences, about 3,700 (7%) were called active.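 The calls were made as follows: active = gene knockdowns whose robust z-score for IL-1 alpha signal is at least 2 or at most -2, so actives lie on both sides; inactive = the rest.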 Only a selection was taken, and actives are over-represented in it overall.

The experiment is described as follows: Components of the Cytosolic LPS Sensing Pathway: Gene Identification via Genome-wide siRNA Screen.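 Also: robust z of the log signal after scaling to non-targeting control siRNA wells of the plate.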 To be noted: RAW264.7 macrophages, IL-1a HTRF, actives lie on both sides, screened at 100 nM (by protocol), cells primed 5 h with Pam3CSK4 first. In a few lines: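 Using IL-1a HTRF as read-out, the screen measured release from RAW264.7 cells after 48h siRNA knockdown (100 nM), 5 h Pam3CSK4 priming and 24 h cytosolic LipidA. Values were expressed relative to negative-control wells as robust z-scores.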
Turning to CCACAGCCAAAUGCACAAGTT against Platr26, the z-score is 0.31 (inactive).

Consider GGAGAGGAUGCAUGUAAAATT against Fbxl22, for which the z-score is -1.19 (inactive).

On to GCGGCAUUCGUCCAAAUUGTT against Trpt1, for which the z-score is 0.938 (inactive). On to GCAAGAAACGGGAACUAUUTT against Mettl7b, for which the z-score is 1.25 (inactive). For the sequence CCGAGAUAUGAAUCAAAUUTT against Wars, the z-score was 2.19 (active).

As to GGCAUCCUUGAGCUUUAAATT against Nufip2, the z-score was -0.0213 (inactive). Consider GGCAAGAAACAGUCAUAAGTT against Eps8l3, for which the z-score was 0.404 (inactive). With GCAAUAAUGGCAAUUACGGTT against Slc35f4, the z-score was 1.13 (inactive). As to GCAGAAAGCAACACGCCCUTT against Pramel20, the z-score was 0.631 (inactive). Next, GGUGAUUCACAUACUUUAUTT against Vps54: 0.612 (inactive); GGUGGAAGCAAGAGAAAAUTT against Tnp1: 2.03 (active). As for GGCUCAGGCAUUGUAACCATT against Dnm3, the z-score is -0.177 (inactive). In the case of GGAAGAAGCAAAGAACUAUTT against Spg20, the z-score was 0.552 (inactive). In the case of GUCCUUCUCAUCAUGGGACTT against Sec61g, the z-score is -0.248 (inactive).

Regarding GGAGACCUGUGACUCCUUATT against 4932415M13Rik, the z-score is 1.9 (inactive). For the sequence GCUGAACGAUGACUAUCCCTT against Cryba4, the z-score was 2.2 (active).

GGAGAGAGGAUAAGUCACATT against Jsrp1: the z-score is -1.44 (inactive). Consider GCCUCGAUGCAAGAUGAUGTT against C2cd2l, for which the z-score was -0.82 (inactive). In the case of CGCAAUUCAGGUACCAAAUTT against Ndufv1, the z-score was -0.0623 (inactive). As for GCUGCUUUGCUAUCUCCUGTT against Apof, the z-score is -2.25 (active). Consider CCAAAAAAUCCUAUACUCUTT against Cdh8, for which the z-score is 1.42 (inactive). On to CCUGUAGGUGGAAUAAACATT against Awat2, for which the z-score is -2.28 (active). GCUAACAAAUGUCAGCAUGTT against Popdc3: the z-score was 0.319 (inactive).

In the case of GGGAAAGACUCAAGGUCCUTT against Olfr586, the z-score is 0.774 (inactive). With GCUGAUUGAGCAUCCGAUGTT against Ggt1, the z-score is 2.78 (active). For the sequence GGGUGUCUUCAACAAGUACTT against Dnttip1, the z-score was -1.71 (inactive).

Consider GCAAGUCGAGGUAGAUUGCTT against Rap1a, for which the z-score was 0.515 (inactive). As for CGCAUGCCUGUAAAAUAAATT against 2310057M21Rik, the z-score is -1.37 (inactive). With GCUUUAGUGACGGCUCGAATT against Zscan2, the z-score is 2.07 (active).

As to GGAUGAGAAGAAAGAAGAUTT against Srrt, the z-score is -1.36 (inactive). Next, “GGCAGAUGGCCGAAUUGAUTT against Rest”: -1.13 (inactive); GAUGUACGAGAGCUUAGCATT against Uqcc2: -1.14 (inactive). Next, GGAUCAAGAAAAGAUGAAATT against Galnt1: -0.858 (inactive); GGUUAUUUUGGCUAUAAGATT against Traf3: -4 (active). With GGGCCUCCUGUAAACAUCCTT against D630039A03Rik, the z-score is 0.884 (inactive). Consider GGGUGAUAAGCAGUUAUACTT against Wdr75, for which the z-score was 1.33 (inactive). In the case of GGUGAAGCGAAUUCUCUACTT against Upb1, the z-score was -0.362 (inactive). For the sequence CCAAACUUUUGUGGAACAGTT against Galnt9, the z-score is 0.0294 (inactive). Take GCAUCUACCUUCUAUUACUTT against Gpsm1: the z-score is 0.533 (inactive).

For GGAACUGAUAAACUACUCUTT against Olfr1126, the z-score was -2.08 (active). Next, AAACUUGGCGUAUCAGGAATT against Gm3696: -1.45 (inactive); GCUGGUUGUAGUAAAACAGTT against Resf1: -1.29 (inactive). With CGACAUUUGUGUUAACCAUTT against Gprc5c, the z-score was -0.483 (inactive). Regarding CCACGACACGCAAGAUGAGTT against Fzd8, the z-score is -0.756 (inactive). Next, GCAUAUGCGAACAGUAAAATT against Rab28: -0.182 (inactive); GGGCUGAAGUGAAAACAGCTT against Mmp8: -0.523 (inactive); GGAAUUUGUGGAAACAGGATT against Tnfaip3: -0.441 (inactive).

As to GCAGAUUAGCUUCGUCAACTT against Top2a, the z-score is -0.588 (inactive). Regarding GGAUUUGUCAAUGCAAUAATT against Olfr1012, the z-score is -2.68 (active). As to GGCAGCUUAGCUGUUCGUCTT against Socs4, the z-score is -0.664 (inactive). GGACAAAAUAAUGCUUUCUTT against Cnnm1: the z-score was 0.0436 (inactive).

In the case of GGUACAAUGAAAGUCUCACTT against Cnot6, the z-score was -0.0743 (inactive). For CCUGAUGGAUGAUGAAUCATT against Trap1a, the z-score is -1.42 (inactive).

As for GGUCAAAGGGAAACAAGUUTT against Creb3l4, the z-score is -2.02 (active). Next, GGCUAGAAAGGGUCUCAAATT against Cyp3a25: -1.48 (inactive). Take GGAGUGCGGACGAUAAUACTT against Ppp1r3f: the z-score was -1.97 (inactive). Next, CCCUGUAUAUAUUUGCUGATT against Clca3a2: 2.78 (active). As for GGAGUGCUUUUAAAUCCCUTT against Rreb1, the z-score was -1.43 (inactive). Turning to GGGAUGUAUUUCAACAACUTT against Wwox, the z-score was 0.0276 (inactive). Consider GGAACACAAUGGGACGAGUTT against Ccl11, for which the z-score is -1.12 (inactive). Take GCGGUAUGAGAAGGUUCCATT against Rap2a: the z-score was 3.48 (active).

Turning to GGCCUCAAGUUGCUAUGCCTT against Mlxipl, the z-score is -0.2 (inactive). On to GAAAAGAAUUCCAGAAGAUTT against Sec61g, for which the z-score was 1.19 (inactive).

On to GGUGUCGAGAAGCCUCAAATT against Arhgap24, for which the z-score is -0.617 (inactive). Turning to GGAAAUUUGUAUCCCGAGUTT against Trp53, the z-score was -2.14 (active). In the case of GGAUCACUGACUUUGAAUUTT against Mob2, the z-score was -0.654 (inactive). For the sequence GGACCUAAUCCAUAAGGUCTT against Pcyox1l, the z-score is -0.379 (inactive). Take GGGUUUCAACCGUCACCUGTT against Pygl: the z-score was -1.89 (inactive). For the sequence GGUCUUCAGCCCAAGAAAUTT against Dsg2, the z-score was 0.127 (inactive).
